Results on four molecules are retold here after PubChem BioAssay.

The nature of assay [1]: yeast TOR pathway RPL19A-GFP modulators, primary screen, cell-based, S. cerevisiae, multiplex flow cytometry (AID 1862; in the data active = percent of DMSO control GFP below about 86%;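 also: lower values mimic rapamycin by blocking the RPL19A rise seen in DMSO cells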). Particulars: S. cerevisiae RPL19A-GFP strain, flow cytometry fluorescence, 3 h; at 10 µM; stronger effect = lower value. (A flow cytometer gives signals particle by particle.)
Assay [2] in a line: modulators of MEP2-GFP levels in yeast, primary screen, S. cerevisiae, multiplex flow cytometry (AID 1867;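 active = GFP response, as percent of the DMSO control, above the screen-wide mean plus 3 SD, about 139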;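 also: median GFP channel fluorescence of barcode-gated MEP2-GFP cells measured by flow cytometry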). As to conditions: S. cerevisiae MEP2-GFP strain, 3 h, at 10 µM, stronger effect = higher value, 100% means same as DMSO wells.
Assay [3] in a line: modulators of CIT2-GFP expression in yeast, primary screen, S. cerevisiae, GFP fusion, multiplex flow cytometry (AID 1870;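 active = percent response above a set limit, the screen-wide mean plus 3 SD, cut at about 130% in these data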;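 also: barcoded CIT2-GFP strain pooled with four other GFP strains with rapamycin as positive control; median GFP fluorescence per well over plate mean of DMSO wells so 100% = DMSO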). As to conditions: 3 h, at 10 µM, stronger effect = higher value.
Assay [4] is described as follows: modulators of LAP4-GFP expression in yeast, primary screen, S. cerevisiae, multiplex flow cytometry (AID 1873;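 active = GFP signal, as percent of the solvent control, above the screen mean plus 3 SD, about 149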). Particulars: 3 h, at 10 µM, stronger effect = higher value.
Assay [5] is described as follows: modulators of AGP1-GFP expression in yeast TOR pathway, primary screen, cell-based, multiplex flow cytometry, S. cerevisiae (AID 1887;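 active = GFP signal above the screen-wide mean plus 3 SD, that is over about 124.5% of the solvent control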;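 also: AGP1-GFP fusion strain of S. cerevisiae within a five-strain barcoded multiplex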). Particulars: 3 h, at 10 µM, stronger effect = higher value.
The nature of assay [6]: inhibitors of CD8+ T cell-vesicle binding, pilot screen, LFA-1/ICAM-1 modulator project, MLPCN validation set, flow cytometry (AID 2523;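 active = response below a set limit, under 55% cells CD8-positive and vesicle-bound, and CD8 cells' 90th-percentile brightness under 279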;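 as to vesicle binding response: mean PE anti-B7-1 fluorescence of CD8+ cells relative to row control; 100% = QL9-loaded vesicles with DMSO vehicle in the same plate row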). Particulars: 2C mouse CD8+ T cells, at 7 µM, stronger effect = lower value; double positive events: measured here: CD8+/vesicle+ event percentage.
The target in assay [7] is Integrin beta-1 (Homo sapiens) + Integrin alpha-4 (Homo sapiens) (UniProt P13612+P05556). Kind of assay: inhibition of HUTS-21 binding to VLA-4, pilot screen, VLA-4 allosteric modulator project, U937 cells, HUTS-21 mAb, flow cytometry, validation set (AID 2674;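 active = inhibition above 50%, about 3 SD of the validation set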;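 also: antibody binding induced by the VLA-4 ligand LDV present at three times its Kd; 0% = LDV ligand with antibody and no compound and 100% = antibody without LDV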). Particulars: HUTS-21 LIBS mAb binding, at 6.7 µM, stronger effect = higher value, binding induced by LDV ligand.
Assay [8] in a line: superoxide lowering in aged yeast cells, pilot screen, validation compound set (AID 2706;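 active = superoxide response below 65% of plate, a cut near 3 SD across the whole screen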;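 also: yeast exposed to compound for one week at 30 degrees C before staining; 100% = mean of all compound wells on the same plate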). As to conditions: S. cerevisiae aging, superoxide DHE fluorescence; at 10 µM; stronger effect = lower value.
For assay [9], the target named is Beta-adrenergic receptor kinase 1 (Homo sapiens) (UniProt P25098). Kind of assay: GRK2 binders displacing RNA aptamer, biochemical, validation, human GRK2, bead flow cytometry (AID 488806;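 active = aptamer binding inhibition above 30%, about 3 SD of noise from non-fluorescent compounds; inactive = inhibition at or below 30%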). Particulars: bead-bound GRK2, FAM-aptamer displacement, at 10 µM, stronger effect = higher value.
The target of assay [10] is Beta-2 adrenergic receptor (Homo sapiens) (UniProt P07550). Kind of assay: beta2AR agonists driving receptor internalization, pilot screen, cell-based, FAP fluorogen, flow cytometry, validation set (AID 504459;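 active = percent response above 42, roughly 3 SD of non-fluorescent test compounds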;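 also: agonist-driven loss of surface beta2AR via internalization measured by FAP dye flow cytometry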). As to conditions: Am2.2-beta2AR cells, FAP surface receptor flow cytometry; at 10 µM; stronger effect = higher value.
Assay [11] has as its target AP-2 complex subunit beta (Homo sapiens) (UniProt P63010). Kind of assay: inhibitors of arrestin peptide binding to AP2, pilot screen, biochemical, validation set, GST-AP2 beads, flow cytometry (AID 504541).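 Also: AP2 carries R879A mutation and is captured from E. coli lysate; bead-bound FITC arrestin peptide fluorescence measuring arrestin peptide binding to AP2; 0% = DMSO wells and 100% = excess unlabeled arrestin peptide control.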 Particulars: FITC arrestin peptide, at 10 µM, stronger effect = higher value, AP2 beta2 appendage fragment, R879A mutant.
A short description of assay [12]: yeast V-ATPase proton transport modulators, S. cerevisiae, pHLuorin, HTS validation (AID 504600; in the data active = response above about 15%;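 also: plate controls were DMSO for no effect and reference compound for full effect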). As to conditions: S. cerevisiae pHLuorin cytosolic pH, at 10 µM, stronger effect = higher value.
For assay [13], the system named is anti-desmoglein-3 scFv antibody binding to human DSG3. Nature of the assay: inhibitors of anti-DSG3 scFv binding to DSG3, pilot screen, biochemical, validation compound set, bead-based, flow cytometry (AID 588368;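 active = binding below the plate cutoff, the plate median minus 3 SD, with a reading above zero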;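 also: signal is the median channel fluorescence of bead-bound GFP antibody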). Particulars: Protein G beads, DSG3-Fc, scFv-GFP binding, at 10 µM, stronger effect = lower value.
Assay [14] is described as follows: inhibitors of fungal efflux pumps CDR1, CDR2, MDR1, pilot screen, validation compound set, multiplex, phenotypic (AID 588506;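 active = efflux inhibition above 0.42, the validation set average plus 4 SD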;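 also: Nile Red retained in cells so higher fluorescence means more efflux inhibition; 0 = negative control wells and 1 = enniatin B 25 µM full block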). As to conditions: S. cerevisiae pump-expressing triplex, Nile Red efflux flow cytometry; at 10 µM; stronger effect = higher value; the pumps come from Candida albicans.
The target in assay [15] is ATP-binding cassette sub-family B member 6 (Homo sapiens) (UniProt Q9NP58). Kind of assay: ABCB6 transporter inhibitors, pilot screen, K562-ABCB6 cells, flow cytometry, validation set (AID 588550;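 active = inhibition above the screen-wide mean plus 3 SD, about 51%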;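 also: 0% = DMSO wells and 100% = benzethonium chloride 70 µM positive control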). As to conditions: K562-ABCB6 porphyrin accumulation, 1 h, at 10 µM, stronger effect = higher value.
A short description of assay [16]: promoters of myeloid differentiation in arrested cells, primary screen, cell-based, GFP/MAC1 double positive, flow cytometry, validation set (AID 588685;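 active = differentiation response of at least 50%, scaled between solvent and reference control, from cells with both markers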;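 also: compound exposure lasts four days before antibody staining and flow analysis; 0% = DMSO wells and 100% = 5 µM fulvestrant positive control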). Particulars: ER-HoxA9 marrow cells, stronger effect = higher value, normalized: vehicle 0, fulvestrant 100.

Structures are written as SMILES. Records with an inconclusive call do not appear. Calls of active or inactive are those of the source.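 The calls were made as follows, unless noted: active = inhibition above 54%, about 3 SD of non-fluorescent compounds; inactive = the rest.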

Beta-2 adrenergic receptor (Homo sapiens), sequence (P07550 whole entry, looked up): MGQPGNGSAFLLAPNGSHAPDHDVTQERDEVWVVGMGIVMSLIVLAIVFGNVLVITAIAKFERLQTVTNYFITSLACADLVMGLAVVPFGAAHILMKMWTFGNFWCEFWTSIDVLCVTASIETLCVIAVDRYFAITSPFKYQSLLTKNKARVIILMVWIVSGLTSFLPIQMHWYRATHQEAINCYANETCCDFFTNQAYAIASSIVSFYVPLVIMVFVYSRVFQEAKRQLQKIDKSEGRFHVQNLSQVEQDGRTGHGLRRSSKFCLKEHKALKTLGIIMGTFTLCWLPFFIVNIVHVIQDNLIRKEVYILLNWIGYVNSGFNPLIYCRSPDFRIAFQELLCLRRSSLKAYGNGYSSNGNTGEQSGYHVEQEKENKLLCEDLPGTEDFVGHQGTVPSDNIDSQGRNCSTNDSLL
Integrin beta-1 (Homo sapiens) + Integrin alpha-4 (Homo sapiens), sequence (P05556 whole entry, looked up): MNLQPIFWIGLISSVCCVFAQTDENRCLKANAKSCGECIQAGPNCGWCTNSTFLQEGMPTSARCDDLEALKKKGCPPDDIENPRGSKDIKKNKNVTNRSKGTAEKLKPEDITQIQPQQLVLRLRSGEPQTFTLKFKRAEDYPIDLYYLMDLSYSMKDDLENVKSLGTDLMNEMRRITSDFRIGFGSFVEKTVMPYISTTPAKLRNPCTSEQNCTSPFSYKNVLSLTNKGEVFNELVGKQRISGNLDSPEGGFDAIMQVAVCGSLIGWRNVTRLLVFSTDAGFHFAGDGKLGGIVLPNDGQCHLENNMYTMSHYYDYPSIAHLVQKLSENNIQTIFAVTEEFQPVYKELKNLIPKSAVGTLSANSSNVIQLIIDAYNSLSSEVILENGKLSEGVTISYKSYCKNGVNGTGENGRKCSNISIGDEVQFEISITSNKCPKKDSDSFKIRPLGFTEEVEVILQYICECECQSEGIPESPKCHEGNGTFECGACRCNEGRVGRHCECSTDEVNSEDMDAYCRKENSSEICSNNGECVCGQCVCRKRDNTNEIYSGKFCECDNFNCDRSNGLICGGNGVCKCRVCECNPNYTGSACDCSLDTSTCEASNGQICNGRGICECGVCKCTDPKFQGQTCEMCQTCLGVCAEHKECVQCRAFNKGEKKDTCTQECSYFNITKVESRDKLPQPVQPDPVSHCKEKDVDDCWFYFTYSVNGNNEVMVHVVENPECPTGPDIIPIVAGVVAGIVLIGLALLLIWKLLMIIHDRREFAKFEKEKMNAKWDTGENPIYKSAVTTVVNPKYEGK
Integrin beta-1 (Homo sapiens) + Integrin alpha-4 (Homo sapiens), sequence (P13612 whole entry, looked up): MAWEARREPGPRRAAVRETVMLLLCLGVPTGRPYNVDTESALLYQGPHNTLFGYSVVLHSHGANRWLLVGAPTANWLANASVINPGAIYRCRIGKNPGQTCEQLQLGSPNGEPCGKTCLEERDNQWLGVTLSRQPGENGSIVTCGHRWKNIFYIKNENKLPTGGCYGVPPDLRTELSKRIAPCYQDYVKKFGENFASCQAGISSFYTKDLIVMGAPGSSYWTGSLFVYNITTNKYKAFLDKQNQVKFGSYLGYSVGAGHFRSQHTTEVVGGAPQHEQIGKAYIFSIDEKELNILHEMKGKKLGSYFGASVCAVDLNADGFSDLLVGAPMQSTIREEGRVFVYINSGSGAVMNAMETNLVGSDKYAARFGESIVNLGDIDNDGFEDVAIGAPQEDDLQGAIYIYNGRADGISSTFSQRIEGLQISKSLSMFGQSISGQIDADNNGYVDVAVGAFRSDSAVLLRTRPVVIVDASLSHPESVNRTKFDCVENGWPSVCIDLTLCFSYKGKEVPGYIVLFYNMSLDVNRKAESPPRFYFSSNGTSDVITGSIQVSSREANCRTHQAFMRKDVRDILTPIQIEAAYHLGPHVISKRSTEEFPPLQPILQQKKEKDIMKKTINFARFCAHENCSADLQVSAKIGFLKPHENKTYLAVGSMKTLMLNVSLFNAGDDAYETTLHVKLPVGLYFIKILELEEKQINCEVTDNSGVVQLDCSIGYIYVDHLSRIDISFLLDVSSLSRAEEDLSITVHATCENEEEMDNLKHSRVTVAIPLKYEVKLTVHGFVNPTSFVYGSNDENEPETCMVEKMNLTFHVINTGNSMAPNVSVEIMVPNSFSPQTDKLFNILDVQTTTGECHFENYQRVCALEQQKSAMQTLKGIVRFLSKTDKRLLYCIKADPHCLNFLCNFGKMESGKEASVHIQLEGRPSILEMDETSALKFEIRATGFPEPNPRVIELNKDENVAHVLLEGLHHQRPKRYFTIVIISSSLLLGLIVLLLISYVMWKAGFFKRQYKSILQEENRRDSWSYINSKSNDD
ATP-binding cassette sub-family B member 6 (Homo sapiens), sequence (Q9NP58 whole entry, looked up): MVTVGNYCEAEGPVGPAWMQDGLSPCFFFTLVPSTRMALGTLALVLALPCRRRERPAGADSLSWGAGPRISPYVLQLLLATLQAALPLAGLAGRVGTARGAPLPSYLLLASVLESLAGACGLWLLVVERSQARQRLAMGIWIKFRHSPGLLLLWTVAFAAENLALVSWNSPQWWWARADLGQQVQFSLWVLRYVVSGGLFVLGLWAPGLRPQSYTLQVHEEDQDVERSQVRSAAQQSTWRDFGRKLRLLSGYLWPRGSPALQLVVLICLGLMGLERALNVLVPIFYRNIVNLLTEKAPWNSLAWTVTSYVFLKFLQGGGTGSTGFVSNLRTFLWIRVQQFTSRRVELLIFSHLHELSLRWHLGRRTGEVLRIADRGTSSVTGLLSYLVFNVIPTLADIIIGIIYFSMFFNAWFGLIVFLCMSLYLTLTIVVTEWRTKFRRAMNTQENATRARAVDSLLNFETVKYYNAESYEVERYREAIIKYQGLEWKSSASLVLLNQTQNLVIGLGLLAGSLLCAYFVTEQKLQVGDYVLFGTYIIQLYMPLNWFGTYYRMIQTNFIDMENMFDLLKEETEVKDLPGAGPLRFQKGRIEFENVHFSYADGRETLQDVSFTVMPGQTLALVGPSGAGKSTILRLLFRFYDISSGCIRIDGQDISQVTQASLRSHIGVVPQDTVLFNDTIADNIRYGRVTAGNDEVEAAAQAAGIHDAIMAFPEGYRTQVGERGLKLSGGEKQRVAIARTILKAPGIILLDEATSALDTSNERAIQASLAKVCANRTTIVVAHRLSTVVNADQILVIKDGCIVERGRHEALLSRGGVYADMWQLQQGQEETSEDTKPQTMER
Beta-adrenergic receptor kinase 1 (Homo sapiens), sequence (P25098 whole entry, looked up): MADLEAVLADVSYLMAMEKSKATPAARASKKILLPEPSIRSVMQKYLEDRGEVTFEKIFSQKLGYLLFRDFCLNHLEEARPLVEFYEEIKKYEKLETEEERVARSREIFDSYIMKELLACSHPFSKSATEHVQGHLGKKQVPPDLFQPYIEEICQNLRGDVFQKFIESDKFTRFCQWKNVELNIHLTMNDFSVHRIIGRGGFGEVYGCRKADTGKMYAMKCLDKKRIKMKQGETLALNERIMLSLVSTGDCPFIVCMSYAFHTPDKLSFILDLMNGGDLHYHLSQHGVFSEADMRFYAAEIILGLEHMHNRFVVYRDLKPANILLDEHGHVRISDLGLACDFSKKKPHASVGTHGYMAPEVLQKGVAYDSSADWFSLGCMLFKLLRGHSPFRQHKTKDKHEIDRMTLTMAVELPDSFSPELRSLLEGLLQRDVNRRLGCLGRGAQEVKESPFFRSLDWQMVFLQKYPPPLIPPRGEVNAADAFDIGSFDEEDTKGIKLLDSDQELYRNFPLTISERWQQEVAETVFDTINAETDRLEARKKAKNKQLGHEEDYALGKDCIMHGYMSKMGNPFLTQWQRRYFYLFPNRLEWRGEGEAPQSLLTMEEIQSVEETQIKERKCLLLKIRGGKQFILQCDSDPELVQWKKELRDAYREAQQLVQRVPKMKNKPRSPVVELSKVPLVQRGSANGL
AP-2 complex subunit beta (Homo sapiens), sequence (P63010 whole entry, looked up, the tested form may be a part, one chain of several): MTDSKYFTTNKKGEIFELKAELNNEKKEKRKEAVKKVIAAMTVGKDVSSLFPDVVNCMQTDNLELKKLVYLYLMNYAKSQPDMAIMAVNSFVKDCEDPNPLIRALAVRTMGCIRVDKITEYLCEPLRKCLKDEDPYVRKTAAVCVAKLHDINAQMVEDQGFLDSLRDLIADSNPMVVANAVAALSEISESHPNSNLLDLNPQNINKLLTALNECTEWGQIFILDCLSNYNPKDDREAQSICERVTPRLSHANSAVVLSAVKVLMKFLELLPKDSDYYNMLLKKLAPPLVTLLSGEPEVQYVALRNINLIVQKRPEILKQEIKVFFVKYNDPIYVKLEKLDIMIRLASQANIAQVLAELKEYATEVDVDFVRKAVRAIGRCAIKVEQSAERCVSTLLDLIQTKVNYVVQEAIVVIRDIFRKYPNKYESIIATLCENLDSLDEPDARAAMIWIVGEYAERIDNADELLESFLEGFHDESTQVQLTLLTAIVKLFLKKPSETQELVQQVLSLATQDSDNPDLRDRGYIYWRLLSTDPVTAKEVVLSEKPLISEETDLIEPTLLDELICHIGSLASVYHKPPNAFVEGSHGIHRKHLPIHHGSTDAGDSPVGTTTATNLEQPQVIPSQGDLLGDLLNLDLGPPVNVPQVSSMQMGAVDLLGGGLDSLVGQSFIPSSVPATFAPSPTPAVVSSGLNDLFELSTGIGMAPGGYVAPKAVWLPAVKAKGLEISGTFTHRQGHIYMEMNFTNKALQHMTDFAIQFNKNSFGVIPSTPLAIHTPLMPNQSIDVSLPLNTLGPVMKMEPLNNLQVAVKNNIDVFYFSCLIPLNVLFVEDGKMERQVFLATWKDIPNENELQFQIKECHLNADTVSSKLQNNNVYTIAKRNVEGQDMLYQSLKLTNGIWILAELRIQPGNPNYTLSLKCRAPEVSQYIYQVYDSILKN

`O=c1ccc2c(o1)/C(=C/C=C(Cl)Cl)CCC2`: the percent of DMSO control GFP in [1] was 101% (inactive). Besides, the GFP response vs DMSO in assay [2] was 101% (inactive); in assay [4], 110% (inactive). For the same molecule, the percent response of DMSO control in [3] is 90.1% (inactive). In addition, the GFP response, % of DMSO in [5] was 84% (inactive). Besides, in assay [6], the double positive events was 56.9%. Moreover, the vesicle binding response in [6] was 236% (inactive). The results for the inhibition in assay [7], in assay [11] and in [15] were -7.25% (inactive), 60.4% (active) and 6% (inactive), respectively. Further, the superoxide response (% of plate) in assay [8] was 101% (inactive). The aptamer binding inhibition in assay [9] was 2% (inactive). Also, the response is 62.6% (active) in [10] and -6.24% (inactive) in [12]. The binding (% of control) in assay [13] was 101% (inactive). In assay [14], the efflux inhibition (fraction of control) is -0.06 (inactive). The differentiation response in [16] was -10.4% (inactive).
Take `O=Cc1ccccc1Oc1ccccc1`: in assay [1], the percent of DMSO control GFP was 93.3% (inactive). Moreover, the GFP response vs DMSO in [2] is 125% (inactive); in assay [4], 86.4% (inactive). Also, the percent response of DMSO control in assay [3] was 115% (inactive). For the same molecule, the GFP response, % of DMSO in assay [5] is 90.3% (inactive). In assay [6], the double positive events was 57.3%. Moreover, the vesicle binding response in assay [6] was 200% (inactive). The inhibition (in general, the change of the read-out against control, counted positive when it falls) was -14.9% (inactive) in assay [7], 32.8% (inactive) in assay [11] and -2% (inactive) in assay [15]. Further, in [8], the superoxide response (% of plate) is 107% (inactive). Moreover, the aptamer binding inhibition in assay [9] was -5% (inactive). Moreover, the response was -1.17% (inactive) in assay [10] and -3.79% (inactive) in assay [12]. Moreover, in assay [13], the binding (% of control) was 107% (inactive). In addition, the efflux inhibition (fraction of control) in assay [14] was 0.12 (inactive). Besides, in [16], the differentiation response was 33.6% (inactive).
Take `CN(C)CCC(c1ccccc1)c1ccccn1` (stereo not drawn): in assay [1], the percent of DMSO control GFP was 97.2% (inactive). Further, the GFP response vs DMSO in [2] is 130% (inactive); in [4] it was 83.6% (inactive). The percent response of DMSO control in assay [3] is 97.9% (inactive). In addition, in assay [5], the GFP response, % of DMSO is 86.1% (inactive). In [6], this molecule returned a double positive events of 64.9%. Besides, in assay [6], the vesicle binding response is 139% (inactive). Also, the inhibition in [7] was 14.2% (inactive); in assay [11], -9.57% (inactive); in assay [15], 12% (inactive). Besides, the superoxide response (% of plate) in [8] is 93.1% (inactive). Besides, the aptamer binding inhibition in assay [9] is 3% (inactive). The response in assay [10] is -2.11% (inactive); in [12], -0.43% (inactive). For the same molecule, the binding (% of control) in assay [13] is 97.8% (inactive). Besides, in assay [14], the efflux inhibition (fraction of control) is -0.35 (inactive). In addition, the differentiation response in assay [16] was 8.19% (inactive).
On to `COc1ccc(NC(=O)Nc2ccc(C(C)C)cc2)cc1`, for which, in assay [1], the percent of DMSO control GFP is 104% (inactive). Further, the values for the GFP response vs DMSO in [2] and in assay [4] were 103% (inactive) and 95.9% (inactive), respectively. For the same molecule, the percent response of DMSO control in assay [3] was 101% (inactive). The GFP response, % of DMSO in [5] is 88.6% (inactive). The molecule also came in with a double positive events in assay [6] of 56.2%. In addition, in assay [6], the vesicle binding response was 126% (inactive). Further, the inhibition in assay [7] is 20.4% (inactive); in [11], -5.4% (inactive); in assay [15], -11% (inactive). In addition, the superoxide response (% of plate) in [8] was 98.7% (inactive). Also, the aptamer binding inhibition in assay [9] is 7% (inactive). Moreover, the figures for the response in assay [10] and in assay [12] were 2.17% (inactive) and -1.78% (inactive), respectively. The binding (% of control) in assay [13] is 97.3% (inactive). The efflux inhibition (fraction of control) in assay [14] is 0.03 (inactive). Besides, the differentiation response in assay [16] was 2.74% (inactive).
